# Screening results deposited in PubChem BioAssay by National Center for Advancing Translational Sciences (NCATS).
# This is one part of a sample in which hits are shown more often than they occur.
# CHX counter: Cycloheximide Counterscreen for Small Molecule Inhibitors of Shiga Toxin; max response, %; 12% of 300,000 active; AID 2314, 2010; cell reporter, cycloheximide protein synthesis inhibition counterscreen; in the data active means max response mostly above about 13%, no sharp cut-off; inactive means mostly below about 14%; further: read at 38.3 µM for the half of the compounds with a filed dose; 0% is about no effect
# Shiga inhibitor: A qHTS for Small Molecule Inhibitors of Shiga Toxin. inhibition, % at 38.7 µM. Vero cells, Shiga toxin protein synthesis inhibition reporter. 9.2% of 290,000 active; in the data active means inhibition mostly above about 28%, no sharp cut-off; inactive means mostly below about 43%; further: 0% is about no effect
# AmpC inh detg: qHTS Inhibitors of AmpC Beta-Lactamase (assay with detergent); P00811; AmpC hydrolysis of nitrocefin, absorbance 480 nm, 0.01% Triton; Potency, µM (highest dose often 114 µM), without a hit: at the highest dose activity change, negative = inhibition, usual class: inhibitors; 0.041% of 370,000 active; AID 485294, 2010;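 further: potency means the concentration at half of the fitted maximal effect; 0% = no-compound wells and -100% = no-enzyme wells; nearly all actives have a fitted effect of over 25% in size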
# Target sequence (P00811 whole entry, looked up): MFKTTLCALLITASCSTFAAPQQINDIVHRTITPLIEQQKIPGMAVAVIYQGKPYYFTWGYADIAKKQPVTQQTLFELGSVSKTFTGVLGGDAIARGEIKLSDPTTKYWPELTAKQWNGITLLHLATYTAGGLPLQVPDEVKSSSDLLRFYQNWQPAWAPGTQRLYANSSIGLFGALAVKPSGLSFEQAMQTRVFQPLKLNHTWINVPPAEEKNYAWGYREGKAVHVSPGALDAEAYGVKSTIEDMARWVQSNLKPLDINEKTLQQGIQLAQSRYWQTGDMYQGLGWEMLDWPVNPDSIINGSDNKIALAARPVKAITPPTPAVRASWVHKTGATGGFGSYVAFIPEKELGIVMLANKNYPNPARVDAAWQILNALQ
#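 AmpC (5.3 nM in the dispensed reagent) in 20 mM phosphate pH 7.0 with 0.01% (detergent screen) or 0.0001% Triton X-100 was preincubated with compounds for 15 min at room temperature. Nitrocefin was then added from an 800 uM solution, and hydrolysis was followed at 480 nm.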
# NS1 function inh: qHTS Assay for Inhibitors of Influenza NS1 Protein Function; Potency, µM (doses to about 46.1 µM), inactives show at the top dose activity, positive = more growth; 0.4% of 270,000 active; calls by dose curve; further: potency means the concentration at half of the fitted maximal effect; actives are rising curves; nearly all actives have a fitted effect of over 50% in size
#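 In this qHTS, NS1 from influenza A is expressed in budding yeast, where it slows growth. Cells are switched from glucose to 2% galactose medium (pH 6.0, -URA), treated with compound, and growth recovery is read at OD600.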
# AmpC no deterg: qHTS Inhibitors of AmpC Beta-Lactamase (assay without detergent); AmpC nitrocefin hydrolysis, absorbance 480 nm, 0.0001% Triton; Potency, µM (series often up to 57.1 µM), for inactives: top-dose activity change, negative = inhibition, hits mostly inhibitors; 0.52% of 330,000 active;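 further: potency means the concentration at half of the fitted maximal effect; plate controls were no compound for no effect and no enzyme for full effect; nearly all actives have a fitted effect of over 20% in size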
#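 AmpC (5.3 nM in the dispensed reagent) in 20 mM phosphate pH 7.0 with 0.01% (detergent screen) or 0.0001% Triton X-100 was preincubated with compounds for 15 min at room temperature. Nitrocefin was then added from an 800 uM solution, and hydrolysis was followed at 480 nm.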
# The depositor's hits bear a star; ? = inconclusive; nt = no result shown; + = active, no number; [ ] = dose if it differs, or a comment. Unless noted, the call rests on the fitted dose curve; in most records, active means well fitted curve in the direction sought with a large enough effect; inconclusive means small, poorly fitted or top-dose-only effect, or another doubt; inactive means no such curve, though single readings can be large; an effect the other way counts as inactive or inconclusive.
SMILES,CHX counter,Shiga inhibitor,AmpC inh detg,NS1 function inh,AmpC no deterg
CCOC(=O)N1CCN(Cc2nc(CC3CC3)no2)CC1,27*,34*,3%,-5%,-22%
C=Cc1ccc(C(=O)N2CCCC(Nc3ccc4c(c3)OCCO4)C2)cc1 (stereo unspecified),12*,15,1%,10%,-6%
Cc1cc(OCC(=O)NCCCN2CCCC2=O)c2c(C)c(C)c(=O)oc2c1,-1,-5,-10%,16%,19%
O=C(CNC(=O)c1ccc(F)cc1)c1ccc(Cl)cc1,46*,69*,-14%,-13%,59%
O=C(Nc1cc(Sc2ccccn2)cc([N+](=O)[O-])c1)c1cccc(Cl)c1,9,8,5%,25%,-41%
Cc1ccc(OCCOc2ccc(S(=O)(=O)N3CCCC3)cc2C(N)=O)cc1,nt,nt,1%,nt,-16%
Cn1c(CNc2ccc(O)cc2)nc2ccccc21,19*,75*,1%,5%,-7%
CCOc1ccc(S(=O)(=O)NCC(c2ccco2)S(=O)(=O)c2ccc(C)cc2)cc1 (stereo unspecified),nt,nt,4%,nt,nt
CN1CCC(=O)N([C@H](CSc2ccc(Br)cc2)c2ccccc2)CC1,25*,64*,-5%,13%,211%
Cc1nc(C)c(-c2csc(NCc3ccco3)n2)s1,30*,159,2%,-18%,-15%
CCN(C(=O)c1cc2c(=O)oc3ccc(C)cc3c2s1)c1ccccc1F,nt,nt,13%,nt,nt
O=C(Nc1ccc2c(c1)OCO2)C(=O)c1c[nH]c2ccccc12,28*,72*,-4%,-14%,-24%
CC(C)NS(=O)(=O)c1ccc(Br)c(C(=O)OC(C)C(=O)NC2CCCCC2C)c1 (stereo unspecified),nt,nt,-10%,nt,1%
CCOC(=O)c1ccc(NC(=O)C(C)Sc2nc(=O)cc(N)n2CCc2ccccc2)cc1 (stereo unspecified),nt,nt,0%,nt,nt
O=c1cc(-c2ccccc2Cl)oc2cc(O)cc(O)c12,46*,94*,-12%,-3%,-24%
O=C(CSc1nc(-c2ccccc2Cl)ns1)NCc1ccc2c(c1)OCO2,-1,-11,2%,6%,-15%
C(=N\N=C\c1ccccn1)/c1ccccn1,13*,58,-12%,-2%,-21%
COc1cc(SC)ccc1C(=O)OCC(=O)NCCNC(=O)COC(=O)c1ccc(SC)cc1OC,-3,-12,-5%,2%,-14%
Cc1nc2ccc(NC(=O)[C@H](C)N3C(=O)C4CC=CCC4C3=O)cc2s1 (stereo partly specified),nt,nt,nt,nt,-21%
O=C1/C(=C/c2cccc([N+](=O)[O-])c2)CCc2ccccc21,59*,57*,?,-20%,-19%
CC(C)NC(=O)NNC(=O)c1cc(COc2cc(Cl)cc(Cl)c2)on1,-3,4,-1%,0%,0%
O=C(Nc1cccc(NC(=O)c2cccs2)c1)c1ccc2c(c1)OCCO2,23*,21*,-4%,1%,7.1µM*
COc1cc(NC(=O)Cc2ccccc2)ccc1NC(=O)c1ccco1,14,19,?,-8%,-35%
Nc1ccc(-c2cn3cccnc3n2)cc1,17*,76,-10%,4%,7%[2.29 µM]
N#C/C(=C\c1cccnc1)C(=O)Nc1ccccc1,18*,19,-5%,12%,-18%
SMILES,CHX counter,Shiga inhibitor,AmpC inh detg,NS1 function inh,AmpC no deterg
Cc1ccc(CSCC(=O)N2CCCC2)cc1,24*,87,0%,-1%,-11%
Oc1ccc(Cl)cc1-c1cc(-c2cccc(Br)c2)n[nH]1,42*,79*,1%,-10%,-27%
COc1ccc2cc(C(=O)NCc3ccccc3)c(=O)oc2c1,13*,43*,-9%,4%,-17%
O=C(Nc1nc2ccccc2c(=O)s1)c1ccco1,-2,5,7%,-75%,-21%
Cn1c(CCc2ccccc2)n[nH]c1=S,-4,32,6%,4%,-14%
CCOc1ccc(NC(=S)Nc2ccc(OCc3ccccc3)cc2)cc1,11*,4,-2%,?,19%
CCc1nn2c(=O)c(S(=O)(=O)Nc3ccc(C)c(C)c3)c(C)nc2s1,nt,nt,4%,nt,nt
S=c1[nH]c2ccccc2n2cccc12,1,-13,-12%,3%,-22%
Cc1cc2cc(CCNC(=O)c3cccs3)c(=O)[nH]c2cc1C,31*,54*,-14%,-10%,-47%
C=C1C(=O)O[C@@H]2C[C@@H](C)[C@@H]3C4OC4C(=O)[C@@]3(C)[C@@H](O)[C@H]12 (stereo partly specified),-3,-9,-2%,0%,44%
O=C(COc1ccc2ccc(=O)oc2c1)N1CCc2ccccc21,-1,12,-5%,?,-18%
